Source: PubChem BioAssay AID1851 (National Center for Advancing Translational Sciences (NCATS), 2009)
In all, about 16,000 compounds went through this assay and about 5,800 (36%) were called active. Inconclusive results (about 23%) are left out. The list shows a part of the results. Unmarked numbers belong to inactive results. Calls follow the shape of the dose curve; as a rule, active = well fitted curve in the direction sought with a large enough effect; inconclusive = small, poorly fitted or top-dose-only effect, or effect the other way; inactive = no such curve, though single readings can be large or run the other way.
% is scaled to controls: 0 for no effect and ±100 for the full control effect.

The compounds below were run against Cytochrome P450 2C19 (Homo sapiens) (UniProt P33261) (assay: Cytochrome panel assay with activity outcomes). Conditions: recombinant CYP, pro-luciferin dealkylation, luminescence, p450-cyp2c19; series mostly up to 57.1 µM; activity, negative = inhibition: at the top concentration.
Sequence of Cytochrome P450 2C19 (Homo sapiens) (P33261 whole entry, looked up): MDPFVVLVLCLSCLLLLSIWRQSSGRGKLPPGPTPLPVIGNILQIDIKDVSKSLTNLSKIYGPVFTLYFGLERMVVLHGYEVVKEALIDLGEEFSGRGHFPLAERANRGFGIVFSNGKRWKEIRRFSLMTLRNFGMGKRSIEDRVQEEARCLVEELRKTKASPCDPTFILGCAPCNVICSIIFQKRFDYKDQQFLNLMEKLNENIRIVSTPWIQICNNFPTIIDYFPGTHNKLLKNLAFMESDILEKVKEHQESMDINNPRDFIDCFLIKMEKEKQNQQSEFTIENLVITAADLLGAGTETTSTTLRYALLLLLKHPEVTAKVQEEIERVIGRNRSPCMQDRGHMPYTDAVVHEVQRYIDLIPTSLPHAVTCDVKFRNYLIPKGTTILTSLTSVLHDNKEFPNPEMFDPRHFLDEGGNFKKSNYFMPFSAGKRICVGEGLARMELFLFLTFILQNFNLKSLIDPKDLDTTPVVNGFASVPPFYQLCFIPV
Work on `c1ccc(C(CCN2CC3CCC(CC3)C2)c2ccccc2)cc1` yielded an activity, negative = inhibition of 21% [at 11.4 µM].
`O=C(O)CNc1ccc(C(=O)O)cc1` showed an activity, negative = inhibition of 21.5% [at 11.4 µM].
For `Brc1ccc(/C=C/C=N/Nc2nc3ccccc3s2)cc1`, the AC50 was 3.55 µM (active).
With `CCOC(=O)c1oc2ccccc2c1NC(=O)c1cc(OC)cc(OC)c1` the AC50 was 25.1 µM (active).
`COc1ccc2[nH]cc(CCNc3cc(-c4ccoc4)ncn3)c2c1` was tested, and the AC50 was 5.01 µM (active).
In the case of `O=c1c(-c2ccc(F)cc2)nc2cnc(N3CCOCC3)nc2n1C1CC1`, the “activity, negative = inhibition” value is reported as 2.66%.
For `COc1ccc(N(CC(=O)Nc2cccc(C)c2)S(=O)(=O)c2c(C)n[nH]c2C)cc1`, the AC50 was 0.794 µM (active).
In the case of `CC(=O)OC[C@H]1O[C@@H](O/N=C\[C@@H](C)[C@H](OCc2ccccc2)C(C)C)[C@H](OC(C)=O)[C@@H](OC(C)=O)[C@H]1OC(C)=O`, the activity, negative = inhibition is reported as 12.9% [at 11.4 µM].
With `S=C(NCc1ccco1)N1CCN(Cc2ccco2)CC1` the AC50 was 15.8 µM (active).
`Cc1ccc(NC(=O)C2C3CCCC2C3c2ccccc2)cc1C` (configuration not stated) was tested, and the “activity, negative = inhibition” value was -21.6%.
For `COc1ccc2sc3ccccc3c(=O)c2c1OC`, the AC50 was 25.1 µM (active).
For `c1ccc(-c2nnn(CCN3CCCCC3)n2)cc1`, the AC50 was 1.26 µM (active).
For `Cc1cccc(CNc2ncncc2-c2ccccc2C)c1`, the AC50 was 1 µM (active).
With `C[C@@H](C(=O)O)c1ccc(C(=O)c2ccccc2)s1` the AC50 was 3.98 µM (active).
`CC(=O)N1CCC2(CC1)CCN(C(c1ccccc1)c1ccccc1)CC2` was tested, and the “activity, negative = inhibition” value was -26.9%.
`CNC(=O)C(=O)NCCc1ccc(Cl)cc1` was tested, and the AC50 was 1.12 µM (active).
In the case of `c1ccc2c(CSc3nnc(-c4ccncc4)o3)cccc2c1`, the AC50 is reported as 0.282 µM (active).
For `Cc1[nH]c(N)nc(=S)c1CCCNc1ccccc1`, the AC50 was 2 µM (active).
`COc1cc2c(CCNC(C)=O)c[nH]c2cc1O` was tested, and the “activity, negative = inhibition” value was -15.4%.
With `CC(C)CC(C(=O)NCC1CCCO1)N(C(=O)Cn1nnc(-c2ccc(F)cc2)n1)c1cccc(C(F)(F)F)c1` (configuration not stated) the AC50 was 3.55 µM (active).
With `Cc1ccc(OCC(O)CNC(=O)c2ccccc2C(=O)O)cc1` (configuration not stated) the AC50 was 20 µM (active).
`Nn1nnc2ccccc21` was tested, and the “activity, negative = inhibition” value was -11.1%.
In the case of `COc1ccccc1CNc1ncnc2ccc(-c3ccc(N(C)C)cc3)cc12`, the AC50 is reported as 10 µM (active).
For `COc1cccc(Cn2c(=O)c(-c3cccs3)nc3cnc(N4CCN(C)CC4)nc32)c1`, the “activity, negative = inhibition” value was -17.6%.
With `C[N+](C)(C)c1cc2c(nn1)Nc1ccccc1S2` the “activity, negative = inhibition” value was -41.4% [at 11.4 µM].
For `CCOC(=O)c1nnn(-c2nonc2N)c1-c1ccc(C)cc1`, the AC50 was 1.58 µM (active).
For `CC1(C)Oc2ccc(C#N)cc2[C@H](N2CCCC2=O)[C@H]1O`, the “activity, negative = inhibition” value was -39.4%.
With `O=C(CCCn1c(=S)[nH]c2cc3c(cc2c1=O)OCO3)N1CCN(c2ncccn2)CC1` the AC50 was 22.4 µM (active).
Work on `COc1c(NC(C)=O)c2ccccc2c2ccccc12` yielded an activity, negative = inhibition of 4.06% [at 11.4 µM].
In the case of `O=C(Nc1nnc(C2CC2)s1)C1Cc2ccccc2CN1S(=O)(=O)c1ccccc1F` (configuration not stated), the AC50 is reported as 0.0282 µM (active).
With `COc1cc(OC)c(C2C(C(=O)Nc3ccc(C)cc3C)=C(C)Nc3ncnn32)cc1OC` (configuration not stated) the “activity, negative = inhibition” value was -25.1%.
`O=C(O)/C(=C\c1ccccc1)Cc1ccccc1` gave an activity, negative = inhibition of -14.2% [at 11.4 µM].
In the case of `O=C(c1ccco1)N1CCC[C@@]2(CCN(c3ccccc3)C2)C1`, the AC50 is reported as 5.01 µM (active).
In the case of `NCCSS(=O)(=O)CCN`, the activity, negative = inhibition is reported as 4.15% [at 11.4 µM].
With `COc1ccc2nc3c(c([Si](C)(C)C(C)(C)C)c2c1)Cn1c-3cccc1=O` the AC50 was 2 µM (active).
With `O=C(CN1C(=O)c2ccccc2C1=O)NC1(C(=O)O)CCCC1` the activity, negative = inhibition was 20.8% [at 11.4 µM].
`COCc1c(C(N)=O)nnn1-c1nonc1N` was tested, and the “activity, negative = inhibition” value was -13.1%.
For `O=C(O)C1(Nc2ccc(Cl)cc2)CCCC1`, the activity, negative = inhibition was 25.8% [at 11.4 µM].
In the case of `O=C(NCc1cccnc1)[C@@H]1[C@@H](C(=O)O)[C@H]2CC[C@@H]1O2`, the activity, negative = inhibition is reported as 23.6% [at 11.4 µM].
For `O=C(/C=C/c1ccc(Cl)cc1)NCCSc1ccccc1`, the AC50 was 1.78 µM (active).
`Cc1cc(C(F)(F)F)n2nc(-c3cnn(C)c3C(F)(F)F)c(Cl)c2n1` was tested, and the AC50 was 1.78 µM (active).
For `O=c1[nH]ncn2cccc12`, the “activity, negative = inhibition” value was 5.26%.
`Cc1ccc(SCc2ccc(C(=O)NCc3ccncc3)cc2)cc1` was tested, and the AC50 was 0.355 µM (active).
In the case of `O=C(NNC(=O)c1ccccc1O)c1ccc(Cl)cc1`, the “activity, negative = inhibition” value is reported as -20.8%.
For `Cc1ccc(S(=O)(=O)N2CCN(C(=O)c3ccccc3)C2C(C)C)cc1` (configuration not stated), the AC50 was 7.08 µM (active).
In the case of `CC(=O)NCCNc1ncnc2ccc(-c3ccc(C(=O)N(C)C)cc3)cc12`, the “activity, negative = inhibition” value is reported as -6.63%.
For `Cc1ccc2c(c1)N[C@H](c1ccc(C(=O)O)cc1)c1cccn1-2`, the “activity, negative = inhibition” value was -26.9% [at 11.4 µM].
